# In all, about 52,000 compounds went through this assay and about 4,300 (8.3%) were called active. The list comes from a sample in which actives are over-represented; it also holds similar structures and randomly drawn compounds. Unmarked numbers belong to inactive results. No stated cut-off is given here; in the data, active means survival mostly below about 52% (no sharp cut-off); inactive means mostly above about 56%.
# Tested on: DeltatarO mutant
# Test: S. aureus survival, RN4220 and DeltatarO strains – OD600, teichoic acid synthesis inhibitors, primary screen (AID 463173)
# Details: S. aureus RN4220 wild type/DeltatarO growth, OD600, 18 h, stronger effect = lower value, screened at 18.75 µg/mL (by protocol)
row,Compound,survival
1,COc1ccc(-c2nnc(SCc3nnc(-c4ccccc4)o3)o2)cc1OC,73%
2,CCc1cccc(NC(=O)Cn2c(=O)n(CCC(=O)NCC3CCCO3)c(=O)c3cc(OC)c(OC)cc32)c1 (stereo unspecified),62%
3,CCCCNC(=O)c1cc(-c2ccc(Cl)c(Cl)c2)on1,45% (active)
4,COc1ccc(CCNC(=O)Cn2cc(C(=O)c3ccc(Cl)cc3)c(=O)c3ccc(C)nc32)cc1OC,79%
5,COC(=O)c1ccc(Cn2nnc3c(=O)[nH]c(C4CCCN(S(=O)(=O)c5cccc(Cl)c5)C4)nc32)cc1 (stereo unspecified),94%
6,CSc1ccc(CCNC(=O)CCCn2c(=O)c3cccn3c3ccccc32)cc1,42% (active)
7,Cc1cccc(N2CCN(C(=O)C3CCN(S(=O)(=O)c4cn(C)cn4)CC3)CC2)c1C,92%
8,COc1ccc(OCCn2cc(C(=O)C3CCCCC3)c3ccccc32)cc1,13% (active)
9,Cc1ccc(NC(=O)CN(Cc2ccccc2)S(=O)(=O)c2ccc3nc(C)sc3c2)c(C)c1,83%
10,Cc1ccc(N(C(=O)Cn2nnc(-c3ccc(C)o3)n2)C(C(=O)NC2CCCCC2)c2ccc(F)cc2)c(C)c1 (stereo unspecified),66%
11,CCc1cccc(NC(=O)Cn2nc(-c3ccc(OC)cc3)ccc2=O)c1,83%
12,Cn1c(=O)c2c(-c3ccc(Cl)cc3)n(Cc3ccccc3)cc2n(C)c1=O,40% (active)
13,COc1ccc(N2CCN(S(=O)(=O)CCNC(=O)c3ccc(C(F)(F)F)cc3)CC2)cc1,99%
14,COc1ccc(Cl)cc1NC(=O)CCS(=O)(=O)c1cccc2nonc12,146%
15,COC(=O)Cn1c(O)c(N=NC(=O)C2COc3ccccc3O2)c2ccccc21 (stereo unspecified),69%
16,CCC(C(=O)Nc1cccc(C#N)c1)n1c(=O)c(-c2ccccc2NC(C)=O)nc2ccccc21 (stereo unspecified),100%
17,CCOC(=O)c1c(C)oc2ncnc(Nc3ccc(CC)cc3)c12,85%
18,COc1ccc(-n2c(SCc3nc(-c4ccc(C)cc4)no3)nnc2-c2ccccc2)cc1,60%
19,CCOc1ccc(CNCc2c(C(=O)O)n(Cc3ccc(C)cc3)c3cc(C)ccc23)cc1,12% (active)
20,Cc1cc(C(=O)OC(C)C)ccc1-c1ccc(C=C(C#N)C#N)o1,104%
21,CN(C)c1ccc(CNC(=O)c2ccc(NC(=O)c3nsc4ccccc34)cc2)cc1,84%
22,COc1cccc(C2=NS(=O)(=O)N(C)C(C(=O)Nc3cccc(O)c3)=C2)c1,70%
23,CCn1c2ccccc2c2cc(CN3CCN(Cc4cccc(Cl)c4)CC3)ccc21,-1% (active)

row,Compound,survival
1,COc1ccc(-n2cc(C(=O)NCc3ccccc3)c3ccccc3c2=O)cc1,61%
2,Cc1ccc(-c2nc3sc(CCNS(=O)(=O)c4cc(F)ccc4F)c(C)n3n2)cc1,-2% (active)
3,COc1ccccc1-c1nc2c(c(SCc3cc(C)ccc3C)n1)Cc1c(CO)cnc(C)c1O2,41% (active)
4,Cn1cnc(S(=O)(=O)N2CCC(C(=O)NCc3ccc(Cl)cc3)CC2)c1,101%
5,Fc1ccccc1-n1ncc2c1ncn1nc(Cc3ccccc3)nc21,74%
6,CCN(c1ccc(C)cc1C)S(=O)(=O)c1nnc(NC(=O)c2ccccc2OC)s1,55%
7,COc1ccc(-c2nc3n(n2)C(c2ccc(OC)cc2)C(C(=O)Nc2cccnc2)=C(C)N3)cc1 (stereo unspecified),89%
8,CCOc1ccc(NC(=O)Cn2cc(C(=O)c3ccc(F)cc3)c(=O)c3cc4c(cc32)OCCO4)cc1,65%
9,CCCCNc1nc2c(c(=O)n(Cc3ccc(Cl)cc3)c(=O)n2C)n1C,56%
10,O=C(NCC(c1cccnc1)N1CCc2ccccc21)c1cccc(C(F)(F)F)c1 (stereo unspecified),45% (active)
11,CCc1ccc(CNC(=O)c2cc3c(=O)n(CC)c4ccccc4c3s2)cc1,51%
12,Cc1ccc(S(N)(=O)=O)cc1NC(=O)c1c(-c2c(Cl)cccc2Cl)noc1C,55% (active)
13,Cc1c(Cl)cccc1NC(=O)c1ccc2snnc2c1,126%
14,COC(=O)c1sc(NC(=O)/C=C/c2ccc(OC)c(OC)c2)c(C(=O)OC)c1C,37% (active)
15,CCN1C(=O)c2ccccc2Sc2ccc(NC(=O)Nc3ccccc3OC)cc21,61%
16,Cc1ccc(C(c2sc3nc(-c4ccco4)nn3c2O)N2CCN(Cc3ccccc3)CC2)cc1 (stereo unspecified),112%
17,COc1cccc(CN2C(=O)c3ccccc3Sc3ccc(C(=O)NCc4ccccc4)cc32)c1,80%
18,Cn1nc(CC(=O)Nc2ccc(N3CCN(C(=O)OC(C)(C)C)CC3)cc2)c2ccccc2c1=O,84%
19,CC(=O)NC1(c2ccccc2)CCN(Cc2nnnn2C(C)(C)C)CC1,91%
20,O=c1ccc2cc(S(=O)(=O)NCc3ccc(Cl)cc3)ccc2[nH]1,91%
21,COc1cc(OC)c(NC(=O)Cn2cnc3sc(C)c(S(=O)(=O)N4CCN(C)CC4)c3c2=O)cc1Cl,157%
22,CC(=O)N1CCc2cc(S(=O)(=O)C(C)CC(=O)Nc3ccc(Br)c(C)c3)ccc21 (stereo unspecified),-5% (active)
23,O=c1c(-c2ccc(Cl)cc2)c(C(F)(F)F)oc2c(CN3CCCCC3)c(O)ccc12,134%

row,Compound,survival
1,CCNC(=O)c1ccc(-n2c(-c3ccccc3)cc3c2CCCCC3)cc1,43% (active)
2,Cn1nnnc1SCCCNCc1ccccc1OCc1ccccc1F,72%
3,CCOC(=O)CCc1c(C)nc2c(-c3ccccc3)c(C)[nH]n2c1=O,87%
4,CN(Cc1ccccc1)c1nc2c(S(=O)(=O)c3cccc(Cl)c3)nnn2c2ccsc12,36% (active)
5,Cc1nc(SCC(=O)Nc2ccccc2C)cc(-c2ccccc2)n1,53%
6,COc1ccc(C(=O)Nc2nnc(S(=O)(=O)N(CC(C)C)c3ccccc3)s2)cc1,51%
7,COc1ccc(C)cc1NC(=O)CN1C(=O)COc2ccc(S(=O)(=O)N3CCOCC3)cc21,98%
8,Cc1cc(NC(=O)CCn2c(=O)c3cccn3c3cccnc32)ccc1Br,102%
9,CCCCc1ccc(NC(=O)C2(C)Cc3ccccc3C(=O)O2)cc1 (stereo unspecified),75%
10,Cc1ccc(-c2nc3ccc(Cl)cn3c2Nc2ccc3c(c2)OCCO3)s1,107%
11,CCC(Oc1ccccc1)C(=O)Nc1nnc(S(=O)(=O)N2CCCC2)s1 (stereo unspecified),103%
12,O=C(Nc1ccc(N2CCC(N3CCCCC3)CC2)c(C(=O)O)c1)c1ccccc1,96%
13,COc1ccc(OC)c(-c2cc(C(=O)NCc3ccc(Cl)cc3)no2)c1,47%
14,COc1cc(NC(=O)Cn2c(=O)n(CC3CCCO3)c(=O)c3cc(OC)c(OC)cc32)cc(OC)c1 (stereo unspecified),94%
15,CCOc1cc(S(=O)(=O)N(C)C2CCCCC2)c(OCC)cc1-n1cnnn1,99%
16,CCOC(=O)c1ccc(N2C(=O)c3n[nH]c(C)c3C2c2ccc(CC)cc2)cc1 (stereo unspecified),78%
17,CCOc1ccccc1-c1nnc(SCc2ccc(Cl)cc2)o1,-1% (active)
18,O=C(CSc1nc(-c2ccc(F)cc2)[nH]c1-c1ccccc1)NCC1CCCO1 (stereo unspecified),82%
19,COc1ccc2nc(NC(=O)c3cc(=O)c4cc(C)cc(C)c4o3)sc2c1,69%
20,O=C(c1ccccc1)N(Cc1nc2ccccc2c(=O)[nH]1)C1CCCC1,70%
21,CCCCOc1ccc(C(=O)Nc2cccc(-c3nc4cccnc4s3)c2)cc1,92%
22,CCn1c(SCCOc2ccccc2F)nc2ccccc21,0% (active)
23,Cn1c(=O)[nH]c2cc(-c3noc(-c4cccc(Cl)c4)n3)ccc21,87%

row,Compound,survival
1,COc1ccccc1Cn1c(CNS(=O)(=O)c2ccc(CC(C)C)cc2)nc2cccnc21,95%
2,Cc1cc2nc(-c3cccc(NC(=O)COc4ccc(C(C)C)cc4)c3)oc2cc1C,50%
3,COc1ccc(-c2noc(C3CC(=O)N(c4cc(C)cc(C)c4)C3)n2)cc1 (stereo unspecified),91%
4,COC(=O)CNC(=O)c1cc2sccc2n1Cc1ccccc1,97%
5,COc1cc(CNC(=O)c2cnc3c(-c4cccc(C)c4)c(C)nn3c2C)cc(OC)c1OC,68%
6,COc1ccc(-c2cc(C(F)(F)F)nc(-n3nc(C(F)(F)F)cc3C)n2)cc1,16% (active)
7,CS(=O)(=O)N(CC(=O)NCCc1ccccc1)c1cc(C(F)(F)F)ccc1Cl,68%
8,O=C(Cn1nc(-c2ccccc2)nc(Cc2ccccc2)c1=O)Nc1ccccc1,90%
9,Cc1nn(Cc2ccc(F)cc2)c(C)c1NC(=O)c1noc2c1CCc1ccccc1-2,63%
10,COc1cccc(S(=O)(=O)N2CCN(Cc3ccc4c(c3)OCO4)CC2)c1,75%
11,CC1=C(c2cccc(Cl)c2)S(=O)(=O)NC1=NCc1ccccc1C,99%
12,CCOc1ccc(CCNC(=O)CCCn2c(=O)c3cccn3c3ccccc32)cc1,72%
13,CCC(Sc1nc2ccncc2[nH]1)C(=O)Nc1cc(C)ccc1C (stereo unspecified),132%
14,O=C(Nc1nnc(N2CCCCCC2)s1)Nc1ccccc1C(F)(F)F,80%
15,O=C(CSc1nc2c(oc3ccccc32)c(=O)n1-c1ccccc1)Nc1ccc(F)c(Cl)c1,86%
16,CCOc1ccc(C=Nc2ccc3c(c2)ncn3C)cc1,96%
17,COc1ccc(C2C(C(=O)Nc3ccccc3)=C(C)Nc3nc(-c4ccccc4)nn32)cc1OC (stereo unspecified),85%
18,CCOC(=O)c1cc(-c2ccccc2)n(CC(=O)NCc2ccccc2OC)c1C,101%
19,CCOc1ccc(CCNC(=O)c2cccc(-n3c(C)nc4cccnc43)c2)cc1,90%
20,COC(=O)c1ccc(Oc2nc3c(c(=O)n(C)c(=O)n3C)n2C(C)C)cc1,85%
21,COc1ccc(C(=O)NCC(c2ccco2)S(=O)(=O)c2ccccc2)cc1 (stereo unspecified),-4% (active)
22,COc1ccc(N2CCN(C(=O)CCn3c(=O)c4cccn4c4cccnc43)CC2)cc1,80%
